Test results from PubChem BioAssay (NCI).
This is part of a sample that, as a whole, favours compounds with a hit. Of some 79,000 tested, about 15% had one in any assay. No stated cut-off is given here; in the data, active means growth inhibition above about 70%; inactive means the rest.

Legend:
[1] = NCI Yeast Anticancer Drug Screen. Data for the rad50 strain (AID 155);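 further: 0% = growth of vehicle-only cultures of the same strain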; conditions: S. cerevisiae rad50 strain growth inhibition; at 50.0 µM; stronger effect = higher value
Method in brief: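 Growth of the mutant yeast was measured after compound exposure and referenced to vehicle-treated cultures.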

[2] = NCI Yeast Anticancer Drug Screen. Data for the mec2-1 strain (AID 157); conditions: S. cerevisiae mec2-1 strain, at 50.0 µM, stronger effect = higher value
Method in brief: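 Readout is yeast growth inhibition, normalised to vehicle-treated controls, in the mec2-1 strain exposed to compound.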

[3] = NCI Yeast Anticancer Drug Screen. Data for the sgs1 mgt1 strain (AID 161);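 further: 0% = growth of cultures given vehicle only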; conditions: S. cerevisiae sgs1 mgt1 strain, at 50.0 µM, stronger effect = higher value
Method in brief: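 Growth of a repair-deficient yeast mutant was monitored after compound treatment and expressed as inhibition relative to vehicle-treated cultures.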

[4] = NCI Yeast Anticancer Drug Screen. Data for the cln2 rad14 strain (AID 165);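 further: 0% = growth equal to vehicle treated cultures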; conditions: S. cerevisiae cln2 rad14 strain, at 50.0 µM, stronger effect = higher value
Method in brief: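 Relative to vehicle controls, growth inhibition of compound-treated cln2 rad14 yeast was recorded.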

[5] = NCI Yeast Anticancer Drug Screen. Data for the bub3 strain (AID 167); conditions: S. cerevisiae bub3 mutant strain, at 50.0 µM, stronger effect = higher value
Method in brief: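 Whole-cell yeast assay. The mutant strain was incubated with compounds, and growth inhibition was determined by comparison with vehicle-treated cells.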

[6] = NCI Yeast Anticancer Drug Screen. Data for the mlh1 rad18 strain (AID 175); conditions: S. cerevisiae mlh1 rad18 strain growth inhibition; at 50.0 µM; stronger effect = higher value
Method in brief: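 Test agents were incubated with a yeast strain of defined genotype (DNA damage repair defect). Inhibition of growth was derived by comparison with vehicle-exposed cultures.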

Measured: growth inhibition

COC(=O)NC(=Nc1ccc(Oc2ccccc2)cc1NC=O)NC(=O)OC
inactive: [1] 0.15% | [2] -14.8% | [3] -13.6% | [4] 25.4% | [5] 15.9% | [6] 11.5%

O=C(Oc1ccc(C(=O)c2ccccc2)cc1)C(Cl)=C(Cl)Cl
inactive: [1] -6.95% | [2] -1.75% | [3] 7.7% | [4] -55.8% | [5] 7.35% | [6] -4%

N#CCCC1C(=O)CCCC1=O
inactive: [1] 0.2% | [2] 9.2% | [3] -0.85% | [4] -13.6% | [5] 6.9% | [6] 12.9%

Brc1c2ccccc2cc2ccccc12
inactive: [1] 22% | [2] 29.8% | [3] 25% | [4] -8.8% | [5] 63.4% | [6] 42.6%

Cc1ccc(C(CS(=O)(=O)c2ccc(C)cc2)c2ccccc2)cc1 (stereo unspecified)
inactive: [1] 0.5% | [2] 6.15% | [3] -7.8% | [4] -20.1% | [5] 1.7% | [6] -19.9%

O=c1[nH]nc(Sc2ccccc2)c(=O)[nH]1
inactive: [1] -11.8% | [2] -3.4% | [3] -12.6% | [4] -10.4% | [5] -11.4% | [6] -14.9%

CCCC1OCC(CC)C(CCC)O1 (stereo unspecified)
inactive: [1] 25.5% | [2] 4.95% | [3] 6.25% | [4] -37% | [5] 7.4% | [6] 2.7%

N#CC[N+]1(Cc2ccccn2)CCCC1
inactive: [1] -4.5% | [2] -2.05% | [3] -13.8% | [4] 6.4% | [5] -2.5% | [6] -7.8%

CCCCCC[C@@H](O)C/C=C\CCCCCCCC(=O)OCC(C)O (stereo partly specified)
inactive: [1] 22.1% | [2] -2.35% | [3] 8.9% | [4] -30.6% | [5] -2.85% | [6] -20.4%

CCCCOC(=O)CCCCCCC/C=C/C1C=CC(CCCC)C(C#N)C1C#N (stereo unspecified)
inactive: [1] 1% | [2] -5.95% | [3] -25.1% | [4] -6.05% | [5] -4.3% | [6] -13.3%

CCCNC(=S)NNC(N)=O
inactive: [1] 2.5% | [2] 7.35% | [3] -9.05% | [4] 6.15% | [5] -11.2% | [6] 12.2%

Cc1ccc(NC(=S)NC2CCCCC2)cc1Cl
inactive: [1] -2.4% | [2] 43% | [3] 29.4% | [4] -24.9% | [5] 42.3% | [6] 26.6%

O=C(Oc1c(Cl)c(Cl)c(Cl)c(Cl)c1Cl)c1ccc([N+](=O)[O-])cc1
inactive: [1] -27.6% | [2] -1.55% | [3] -26.6% | [4] -49% | [5] 3.9% | [6] -9.25%

O=C(Nc1ccccc1)OC1OC(COC(=O)c2ccccc2)C(OC(=O)c2ccccc2)C1OS(=O)(=O)c1ccc([N+](=O)[O-])cc1 (stereo unspecified)
inactive: [1] -18.1% | [2] 0.15% | [3] -18.2% | [4] -25.6% | [5] -13.1% | [6] -15.8%

CC(=O)Nc1ccc(S(=O)(=O)N/N=C/c2ccco2)cc1
inactive: [1] 23.1% | [2] 1.2% | [3] 5.7% | [4] -30.6% | [5] 4.1% | [6] 33.6%

COc1cc(C2=N/C(=C\c3cc(Cl)cc(Cl)c3O)C(=O)O2)cc(OC)c1OC
inactive: [1] -33.7% | [2] -23.6% | [3] 2.85% | [4] -12.6% | [5] -2.9% | [6] -2.8%

CC(C)NC(=O)c1ccc(CON)cc1
inactive: [1] 5.15% | [2] -9.7% | [3] 2.8% | [4] 23.5% | [5] 35% | [6] 9.8%

COC(=O)/C(=C\SCc1ccccc1)NC(C)=O
inactive: [1] 0.45% | [2] 6.7% | [3] -1.55% | [4] -7.7% | [5] -24.2% | [6] -20.8%

O/N=C1/C(=C/c2ccccc2)CCCC1C(NO)c1ccccc1 (stereo unspecified)
inactive: [1] 27.9% | [2] 10.2% | [3] 27.2% | [4] 28.1% | [5] 17.1% | [6] 57.6%

Cc1nnc2n(c1=O)CCCN2C
inactive: [1] -0.35% | [2] 6.2% | [3] 11.6% | [4] -11.8% | [5] 15.8% | [6] 13.4%

N#Cc1ccccc1NC(=O)C(=O)C(C(=O)c1ccncc1)C1OC(=O)c2ccccc21 (stereo unspecified)
inactive: [1] -2.55% | [2] -17.1% | [3] -31.3% | [4] 10.1% | [5] -0.65% | [6] 5.3%

CC1=C(C)C(=O)c2c(OC(=O)c3ccccc3)ccc(OC(=O)c3ccccc3)c2C1=O
inactive: [1] -18.8% | [2] 7.7% | [3] 19.3% | [4] -18.7% | [5] -1.2% | [6] -13.8%

COc1ccc(N2C(=O)C3c4[nH]c5ccc(F)cc5c4C4CCC(C(C)(C)C)CC4C3C2=O)cc1 (stereo unspecified)
inactive: [1] -7.05% | [2] -2.3% | [3] 1.55% | [4] 7.45% | [5] -3.2% | [6] 22.1%

CN(C)C(=O)Nc1cccc(OC(=O)NC2CCCCCCC2)c1
inactive: [1] 2.65% | [2] 28.3% | [3] 29.2% | [4] 3.95% | [5] 34.4% | [6] 19.6%

CC(C)N(CCn1c2c3ccccc3ccc2c2oc(=O)c3ccccc3c21)C(C)C
inactive: [1] 13.8% | [2] -23.7% | [3] -2.8% | [4] 12% | [5] -2.95% | [6] -8%

CNCCC(=O)c1ccccc1
inactive: [1] -20.9% | [2] -14.3% | [3] -14.4% | [4] -64.8% | [5] -17.6% | [6] 2.25%

Clc1ncc(-c2ccccc2)nc1Cl
inactive: [1] 49.5% | [2] 11.4% | [3] 0.6% | [4] 1.25% | [5] 1.75% | [6] 14.9%

CCCCN1CSC(=S)N(CCCC)C1
inactive: [1] 39.5% | [2] 45.5% | [3] 59.2% | [4] -10.4% | [5] 51.4% | [6] 37%

O=S1c2ccccc2N=C(c2ccc3ccccc3c2)CC1c1ccccc1F (stereo unspecified)
inactive: [1] -1.1% | [2] -2.95% | [3] 12.3% | [4] 4.45% | [5] 2.45% | [6] 6.8%

CCN(CC)C1Oc2cc3c(cc2C(c2cccc(OC)c2O)C1C)OCO3 (stereo unspecified)
inactive: [1] 21.1% | [2] -0.15% | [3] 22.8% | [4] 21.7% | [5] 15.2% | [6] -1.4%

CCCCC(=O)N/N=C/c1ccccc1OCC
inactive: [1] -7% | [2] 0.05% | [3] 0.6% | [4] -3.3% | [5] -9.9% | [6] -7.6%

CCOc1ccc(NC=O)cc1
inactive: [1] 0.75% | [2] 8.45% | [3] 5.2% | [4] -3.55% | [5] 18.5% | [6] -11.3%

CCOC1=C/C(=N\NC(N)=O)CCC1
inactive: [1] 9.35% | [2] 7.2% | [3] -1.1% | [4] 27.8% | [5] 3.95% | [6] 0.1%

COc1cc(C2c3cc4c(cc3OC(Nc3ccccc3)C2C)OCO4)cc(OC)c1OC (stereo unspecified)
inactive: [1] -12.7% | [2] 5.6% | [3] 2.95% | [4] -10.6% | [5] -6.5% | [6] 20.8%

CC(C)(C)Nc1ccc([N+](=O)[O-])cc1[N+](=O)[O-]
inactive: [1] 26.4% | [2] -21.9% | [3] 6.6% | [4] 7.95% | [5] 25.2% | [6] -10.7%

Nc1nc(N)nc(SCCO)n1
inactive: [1] -25.1% | [2] 1.55% | [3] -14.1% | [4] -44.8% | [5] -4.75% | [6] -8.45%

CC(C)(C)OC(=O)NC(CCCCNC(=O)OCc1ccccc1)C(=O)NCCNc1ccc(NCCNC(=O)C(CCCCNC(=O)OCc2ccccc2)NC(=O)OC(C)(C)C)c2c1C(=O)c1ccccc1C2=O (stereo unspecified)
inactive: [1] -3.7% | [2] 0.1% | [3] -27.4% | [4] -1.4% | [5] -31.6% | [6] -52.8%

N#CC(C(=O)C(=O)Nc1cccc(C(F)(F)F)c1)c1cccc(Cl)c1 (stereo unspecified)
inactive: [1] 19.1% | [2] 11.4% | [3] 14.8% | [4] 12.2% | [5] 19.6% | [6] 28.9%

Fc1c(F)c(-c2c(F)c(F)c(Br)c(F)c2F)c(F)c(F)c1Br
inactive: [1] 2.5% | [2] -14.6% | [3] -7.45% | [4] 6.15% | [5] 20.6% | [6] -0.65%

Fc1ccc(-c2cc(-c3ccc(F)cc3)cc(-c3ccc(F)cc3)c2)cc1
inactive: [1] -0.4% | [2] 11.5% | [3] 13.2% | [4] 14.2% | [5] -8.15% | [6] 10.4%

NC(=S)N/C=C(/c1ccc(Cl)cc1Cl)S(=O)(=O)Cc1ccc(Cl)cc1Cl
inactive: [1] 6.85% | [2] -6.7% | [3] 9.6% | [4] 6.95% | [5] 0.2% | [6] 9.7%
